According to PubChem BioAssay:
The source made the active and inactive calls.

Experiments:
[1] = small molecules captured by biotinylated probe aFSTL3 – biochemical, small-molecule microarray, fluorescence 635/667, stem cell growth factor project, primary screen (AID 1064); conditions: higher = more signal;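 also: measures binding of the biotinylated anti-FSTL3 antibody to printed compounds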
[2] = binders from COS7 lysate, DM2A8 probe, primary screen, torsin A project, cell lysate, small-molecule microarray, fluorescence 635/667 (AID 1065); conditions: higher = more signal, COS7 lysate expressing mutant human TOR1A
[3] = small molecules captured by biotinylated probe aFGF2 – biochemical, small-molecule microarray, fluorescence 635/667, stem cell growth factor project, primary screen (AID 1067); conditions: higher = more signal;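 also: measures binding of biotinylated aFGF2 protein to printed compounds on slides; z-score merges feature fluorescence and signal-to-noise across triplicate slides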
[4] = small molecules captured by biotinylated probe aFGF10 – biochemical, small-molecule microarray, fluorescence 635/667, stem cell growth factor project, primary screen (AID 1071); conditions: higher = more signal;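 also: score merges 667 nm spot intensity and signal to noise from triplicate slides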
[5] = molecular target: Neurogenic locus notch homolog protein 2 (Homo sapiens) (UniProt Q04721); test: small molecules binding Notch2 protein – biochemical, small-molecule microarray, 635 nm fluorescence, stem cell growth factors, primary screen (AID 1073); conditions: higher = more signal
[6] = molecular target: Pro-neuregulin-1, membrane-bound isoform (Homo sapiens) (UniProt Q02297); test: small molecules binding neuregulin-1 protein – biochemical, small-molecule microarray, fluorescence 635/667, psychiatric disease protein project, primary screen (AID 1075); conditions: NRG1 binding, 635 nm fluorescence, higher = more signal;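 also: score combines 667 nm spot fluorescence with signal to noise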
[7] = system: Neuregulin-1 EGF-like domain; test: small molecules binding NRG1 EGF domain – biochemical, small-molecule microarray, 635 nm fluorescence, primary screen (AID 1081); conditions: higher = more signal;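 also: binding of the protein to compounds printed on small-molecule microarray slides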
[8] = FRG1 expression reporter modulators in myotubes – cell-based, C2C12 myotubes, firefly/Renilla luciferase, luminescence, FRG1 inhibition for FSHD, primary screen (AID 1084); conditions: FRG1 promoter luciferase, higher = more signal, called active from +8 up or from −8 down
[9] = small molecules captured by biotinylated probe aFST – biochemical, small-molecule microarray, fluorescence 635/667, stem cell growth factor project, primary screen (AID 1086); conditions: higher = more signal;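 also: score merges 667 nm fluorescence with signal-to-noise of each printed compound spot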
[10] = binders of probe aHhip on microarray, primary screen, stem cell growth factor project, biochemical, small-molecule microarray, fluorescence 635/667 (AID 1087); conditions: higher = more signal;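 also: score merges spot fluorescence at 667nm with spot signal to noise ratio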

Neurogenic locus notch homolog protein 2 (Homo sapiens), sequence (Q04721 whole entry, looked up, canonical isoform): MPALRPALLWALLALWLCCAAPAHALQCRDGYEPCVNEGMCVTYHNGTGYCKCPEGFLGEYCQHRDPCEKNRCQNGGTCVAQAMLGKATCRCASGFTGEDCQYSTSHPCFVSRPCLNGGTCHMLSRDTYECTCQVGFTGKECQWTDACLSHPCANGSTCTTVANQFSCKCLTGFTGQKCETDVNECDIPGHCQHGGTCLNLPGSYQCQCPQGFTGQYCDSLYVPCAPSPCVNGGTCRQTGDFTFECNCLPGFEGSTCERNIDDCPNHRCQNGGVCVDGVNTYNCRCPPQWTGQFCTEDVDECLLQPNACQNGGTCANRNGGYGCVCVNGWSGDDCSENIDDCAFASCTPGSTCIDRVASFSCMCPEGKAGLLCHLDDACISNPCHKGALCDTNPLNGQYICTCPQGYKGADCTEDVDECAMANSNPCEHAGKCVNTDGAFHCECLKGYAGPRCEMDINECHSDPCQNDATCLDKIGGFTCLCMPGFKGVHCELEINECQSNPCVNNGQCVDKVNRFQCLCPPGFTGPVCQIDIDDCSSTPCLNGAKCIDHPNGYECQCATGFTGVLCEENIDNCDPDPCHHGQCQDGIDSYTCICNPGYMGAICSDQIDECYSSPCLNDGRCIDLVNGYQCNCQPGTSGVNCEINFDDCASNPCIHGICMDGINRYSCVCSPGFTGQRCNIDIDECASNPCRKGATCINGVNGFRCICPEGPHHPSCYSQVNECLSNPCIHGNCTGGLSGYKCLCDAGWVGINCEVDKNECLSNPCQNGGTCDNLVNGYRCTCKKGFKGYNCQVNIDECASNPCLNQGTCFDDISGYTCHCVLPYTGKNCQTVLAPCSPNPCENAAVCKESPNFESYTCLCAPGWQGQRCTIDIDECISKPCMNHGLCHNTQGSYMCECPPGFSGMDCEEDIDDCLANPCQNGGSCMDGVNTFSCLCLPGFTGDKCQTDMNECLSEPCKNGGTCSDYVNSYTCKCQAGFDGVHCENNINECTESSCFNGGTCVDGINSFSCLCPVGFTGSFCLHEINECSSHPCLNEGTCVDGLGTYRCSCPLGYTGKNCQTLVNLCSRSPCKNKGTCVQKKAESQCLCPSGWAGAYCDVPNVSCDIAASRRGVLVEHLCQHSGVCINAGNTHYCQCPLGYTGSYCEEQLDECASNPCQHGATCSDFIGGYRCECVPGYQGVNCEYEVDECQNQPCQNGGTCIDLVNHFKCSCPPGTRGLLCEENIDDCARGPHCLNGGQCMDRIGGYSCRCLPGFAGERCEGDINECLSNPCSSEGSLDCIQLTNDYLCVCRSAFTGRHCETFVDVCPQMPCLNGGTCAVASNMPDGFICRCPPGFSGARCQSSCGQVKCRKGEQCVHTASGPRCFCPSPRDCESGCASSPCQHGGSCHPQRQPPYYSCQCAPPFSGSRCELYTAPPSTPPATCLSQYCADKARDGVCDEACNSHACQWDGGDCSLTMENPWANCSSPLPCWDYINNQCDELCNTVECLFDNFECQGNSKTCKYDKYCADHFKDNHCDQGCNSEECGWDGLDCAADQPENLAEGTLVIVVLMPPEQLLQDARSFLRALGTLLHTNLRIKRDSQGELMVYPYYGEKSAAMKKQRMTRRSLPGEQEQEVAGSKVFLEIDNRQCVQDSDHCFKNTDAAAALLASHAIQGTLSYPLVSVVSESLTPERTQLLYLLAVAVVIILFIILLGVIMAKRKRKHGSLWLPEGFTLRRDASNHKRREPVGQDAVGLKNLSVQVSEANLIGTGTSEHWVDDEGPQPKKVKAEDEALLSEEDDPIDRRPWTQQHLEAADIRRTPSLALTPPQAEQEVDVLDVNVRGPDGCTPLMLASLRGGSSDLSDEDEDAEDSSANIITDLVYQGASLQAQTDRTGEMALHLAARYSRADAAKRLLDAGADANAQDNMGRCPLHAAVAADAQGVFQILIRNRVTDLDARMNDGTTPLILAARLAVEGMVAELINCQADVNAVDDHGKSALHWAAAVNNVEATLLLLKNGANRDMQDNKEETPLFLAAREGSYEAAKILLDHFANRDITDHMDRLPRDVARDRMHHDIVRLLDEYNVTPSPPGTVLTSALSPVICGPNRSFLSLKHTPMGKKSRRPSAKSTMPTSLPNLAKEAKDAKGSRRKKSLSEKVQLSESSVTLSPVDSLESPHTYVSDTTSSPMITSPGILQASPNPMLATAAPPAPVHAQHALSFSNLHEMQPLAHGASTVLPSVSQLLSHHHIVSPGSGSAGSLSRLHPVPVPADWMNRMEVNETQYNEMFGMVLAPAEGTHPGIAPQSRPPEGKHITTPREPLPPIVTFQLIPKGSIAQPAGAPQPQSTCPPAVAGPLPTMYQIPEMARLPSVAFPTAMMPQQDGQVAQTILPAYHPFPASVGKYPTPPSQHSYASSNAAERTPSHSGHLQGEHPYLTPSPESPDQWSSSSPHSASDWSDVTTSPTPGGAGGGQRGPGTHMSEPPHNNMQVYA
Pro-neuregulin-1, membrane-bound isoform (Homo sapiens), sequence (Q02297 whole entry, looked up, the tested form may be a part, canonical isoform): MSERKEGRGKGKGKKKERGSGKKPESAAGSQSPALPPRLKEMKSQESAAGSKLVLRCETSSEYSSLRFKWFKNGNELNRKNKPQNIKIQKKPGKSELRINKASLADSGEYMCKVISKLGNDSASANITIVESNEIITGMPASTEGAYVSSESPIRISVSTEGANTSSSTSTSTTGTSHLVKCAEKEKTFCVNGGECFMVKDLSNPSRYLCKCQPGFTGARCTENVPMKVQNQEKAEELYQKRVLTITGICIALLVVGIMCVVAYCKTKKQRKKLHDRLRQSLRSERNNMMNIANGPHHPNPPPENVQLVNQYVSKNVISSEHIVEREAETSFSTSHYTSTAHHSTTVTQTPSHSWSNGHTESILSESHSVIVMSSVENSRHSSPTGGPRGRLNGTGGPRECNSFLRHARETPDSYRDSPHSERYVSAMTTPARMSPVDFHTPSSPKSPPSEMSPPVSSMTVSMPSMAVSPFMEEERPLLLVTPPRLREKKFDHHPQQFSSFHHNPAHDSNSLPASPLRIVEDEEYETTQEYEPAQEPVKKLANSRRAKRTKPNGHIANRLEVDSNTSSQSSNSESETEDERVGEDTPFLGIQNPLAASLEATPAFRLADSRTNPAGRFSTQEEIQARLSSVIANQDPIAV

SMILES: CN(C)CCCCCCNC(=O)[C@@H]1C[C@@H]2C(=O)NCC(=O)N2[C@@H]1c1ccc(O)cc1
- composite z-score [1]: -0.316
- composite z-score [2]: 1.51
- composite z-score [3]: 0.0231
- composite z-score [4]: 1.26
- composite z-score [5]: 0.194
- composite z-score [6]: 0.504
- composite z-score [7]: 1.34
- z-score [8]: 2.08 (inactive)
- composite z-score [9]: 0.92
- composite z-score [10]: 0.107

SMILES: [N-]=[N+]=Nc1ccccc1C[C@]1(C(=O)NCCN2CCOCC2)N=C(c2ccc(OCCCO)cc2)O[C@H]1c1ccccc1N=[N+]=[N-]
- composite z-score [1]: -0.195
- composite z-score [2]: -0.354
- composite z-score [3]: 0.125
- composite z-score [4]: 0.763
- composite z-score [5]: 1.64
- composite z-score [6]: 1.59
- composite z-score [7]: 1.33
- z-score [8]: -0.344 (inactive)
- composite z-score [9]: 0.839
- composite z-score [10]: 0.113

SMILES: C[C@H]1NC(=O)C([C@@H](C)OCc2ccccc2)NC(=O)[C@@]23C(=O)N[C@@H](Cc4ccccc4)C2[C@H](C)[C@@]2(C)O[C@H]2C3/C=C/CC/C=C/CNC1=O (stereo not given in full)
- composite z-score [1]: -0.0367
- composite z-score [2]: 0.245
- composite z-score [3]: 0.0304
- composite z-score [4]: 0.263
- composite z-score [5]: 0.258
- composite z-score [6]: -0.178
- composite z-score [7]: -0.248
- z-score [8]: 0.428 (inactive)
- composite z-score [9]: 0.114
- composite z-score [10]: 0.127

SMILES: COc1ccc([Si](C)(C)[C@@H]2[C@@H](CC(=O)N(CCO)Cc3ccccc3)O[C@]3(C(=O)N(Cc4ccc(N5CCOC5=O)cc4)c4ccccc43)[C@H]2C)cc1
- composite z-score [1]: 0.149
- composite z-score [2]: 0.181
- composite z-score [3]: -0.093
- composite z-score [4]: 0.222
- composite z-score [5]: 0.294
- composite z-score [6]: 0.567
- composite z-score [7]: 1.1
- z-score [8]: -0.153 (inactive)
- composite z-score [9]: 0.389
- composite z-score [10]: 0.113

SMILES: O=C(CS)NCCCCCNC(=O)[C@@H]1C[C@@H]2C(=O)N3CCC[C@H]3C(=O)N2[C@@H]1c1ccc(O)cc1
- composite z-score [1]: 0.344
- composite z-score [2]: 0.282
- composite z-score [3]: -0.0333
- composite z-score [4]: 0.354
- composite z-score [5]: -0.677
- composite z-score [6]: 0.33
- composite z-score [7]: 1.32
- z-score [8]: 0.0995 (inactive)
- composite z-score [9]: -0.0412
- composite z-score [10]: 0.127

SMILES: COc1ccccc1CN1C(=O)c2ccccc2[C@@]2(Cc3ccccc3N(C3CC3)C2=O)[C@@H]1c1ccc(CO)cc1
- composite z-score [1]: -0.262
- composite z-score [2]: -0.804
- composite z-score [3]: -0.107
- composite z-score [4]: 0.0106
- composite z-score [5]: -0.461
- composite z-score [6]: 0.937
- composite z-score [7]: -0.0422
- z-score [8]: -0.223 (inactive)
- composite z-score [9]: 0.0845
- composite z-score [10]: -0.164

SMILES: COCCCNC(=O)[C@@]1(C)c2ccccc2C(=O)N(c2ccc(C)cn2)[C@H]1c1ccc(CO)cc1
- composite z-score [1]: -0.722
- composite z-score [2]: -0.331
- composite z-score [3]: -0.308
- composite z-score [4]: -1.12
- composite z-score [5]: -1.15
- composite z-score [6]: 0.906
- composite z-score [7]: 0.632
- z-score [8]: 0.811 (inactive)
- composite z-score [9]: -0.892
- composite z-score [10]: -0.439

SMILES: C=C(/C(=C/C[C@@H](OC(C)=O)c1ccccc1OCCO)c1cnc2ccccc2c1)C(C)C
- composite z-score [1]: -0.0572
- composite z-score [2]: 1.23
- composite z-score [3]: -0.166
- composite z-score [4]: 0.758
- composite z-score [5]: 1.13
- composite z-score [6]: 0.179
- composite z-score [7]: 0.911
- z-score [8]: -0.698 (inactive)
- composite z-score [9]: 0.0287
- composite z-score [10]: -0.344
